This is a sample that favours compounds with a hit; in the whole collection about 27% have one here.
CYP2C19 act = human CYP2C19 activators, primary screen, biochemical, luminescence; Cytochrome P450 2C19 (Homo sapiens), P33261; recombinant CYP2C19, luciferin-H EGE luminescence; active compounds read high; 0 = fully inhibited enzyme, 1 = untreated enzyme; activation factor at 5 µM; 96,000 tested, under 10 active; AID 1025, 2008;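 active = activation factor of at least 2 at 5 µM in the primary screen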;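 also: 0 = wells with 2.5 mM tranylcypromine and 1 = vehicle-only wells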
CYP2C9 inhib = blockers of cytochrome P450 2C9 activity – biochemical, luminescence, ADME assay, primary screen; inhibition, % at 5 µM; CYP2C9 Supersomes, luciferin-H conversion; 20% of 96,000 active;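 active = blocking of liver enzyme CYP2C9 beyond about 50% at 5 µM, limit read from the data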
EphB4 antag = EphB4-ephrin-B2 interaction antagonists, primary screen, biochemical, TNYL-RAW peptide probe, fluorescence polarization; Ephrin type-B receptor 4 (Homo sapiens), P54760; EphB4 LBD / TNYL-RAW-Alexa532 peptide; inhibition, % at 7 µM; 0.15% of 97,000 active; AID 720, 2007;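 active = inhibition above the screen-wide mean inhibition plus 3 SD, cut at about 15% in these data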;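 also: 0% = DMSO wells and 100% = excess unlabeled TNYL-RAW peptide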
Target sequence (P54760 whole entry, looked up, the tested form may be a part): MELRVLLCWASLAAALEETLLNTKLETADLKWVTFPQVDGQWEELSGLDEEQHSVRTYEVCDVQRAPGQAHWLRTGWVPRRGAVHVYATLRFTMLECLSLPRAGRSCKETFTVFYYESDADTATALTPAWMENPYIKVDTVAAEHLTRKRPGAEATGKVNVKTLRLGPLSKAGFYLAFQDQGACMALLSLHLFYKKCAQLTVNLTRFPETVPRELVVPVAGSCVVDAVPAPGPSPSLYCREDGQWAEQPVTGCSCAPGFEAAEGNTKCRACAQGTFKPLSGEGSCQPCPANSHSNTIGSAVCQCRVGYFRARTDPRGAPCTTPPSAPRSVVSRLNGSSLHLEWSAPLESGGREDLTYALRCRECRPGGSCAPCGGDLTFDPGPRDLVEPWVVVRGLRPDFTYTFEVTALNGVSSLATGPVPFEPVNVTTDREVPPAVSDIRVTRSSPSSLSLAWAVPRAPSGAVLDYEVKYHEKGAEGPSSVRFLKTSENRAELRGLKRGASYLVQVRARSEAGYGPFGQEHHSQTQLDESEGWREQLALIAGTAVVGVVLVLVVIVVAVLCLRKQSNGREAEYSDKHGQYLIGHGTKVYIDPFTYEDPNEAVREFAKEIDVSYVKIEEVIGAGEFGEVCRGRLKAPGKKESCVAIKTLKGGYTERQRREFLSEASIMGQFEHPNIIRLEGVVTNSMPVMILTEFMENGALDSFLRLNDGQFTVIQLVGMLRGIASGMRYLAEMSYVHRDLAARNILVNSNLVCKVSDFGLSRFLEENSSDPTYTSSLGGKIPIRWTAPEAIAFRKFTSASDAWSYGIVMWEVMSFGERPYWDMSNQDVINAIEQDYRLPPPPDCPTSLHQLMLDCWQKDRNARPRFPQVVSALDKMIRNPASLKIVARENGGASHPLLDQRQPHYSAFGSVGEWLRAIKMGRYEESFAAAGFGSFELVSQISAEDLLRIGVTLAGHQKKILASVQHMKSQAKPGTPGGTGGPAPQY
CYP2C19 inh = blockers of cytochrome P450 2C19 activity – biochemical, luminescence, ADME assay, primary screen; P33261; CYP2C19 Supersomes, luciferin-H EGE luminescence, 30 min; inhibition, % at 5 µM; 21% of 96,000 active; AID 778, 2007;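 active = CYP2C19 inhibition above a set limit at 5 µM in the primary screen, cut at about 50% in these data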;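 also: plate controls were negative control wells for no effect and 2.5 mM tranylcypromine positive control for full effect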
CYP2C9 act = human CYP2C9 activators, primary screen, biochemical, luminescence. Cytochrome P450 2C9 (Homo sapiens), P11712. recombinant CYP2C9, luciferin-H conversion; active compounds read high; factor 1 = untreated enzyme, 0 = blocked. activation factor at 5 µM. 1.4% of 96,000 active. AID 1024, 2008;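 active = activation factor of 2 or more for CYP2C9 at a 5 µM dose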;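 also: 0 = sulfaphenazole-blocked wells and 1 = vehicle-only wells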
Active calls of the source: *; nt = no result shown.

SMILES	CYP2C19 act	CYP2C9 inhib	EphB4 antag	CYP2C19 inh	CYP2C9 act
CCOC(=O)N1CCN(C(=O)CSCc2nc(-c3ccccc3C)oc2C)CC1	0.4	36	1	59*	0.6
O=C1c2cccc3c(N4CCCCC4)ccc(c23)C(=O)N1CCO	0.7	43	-5	27	0.6
N#Cc1cnc(SCC(=O)c2ccccc2)nc1N	0.6	5	2	37	1
O=C(NCc1cccnc1)c1noc2c1CCCCC2	0.1	0	nt	90*	1
COc1cccc(/C=C/c2ccncc2)c1OC	0	98*	-4	99*	0
Cc1ccc(Cn2nnc3c(=O)[nH]c(C(=O)NCc4ccco4)nc32)cc1	1	4	nt	1	1
O=C(Nc1ccc(-n2nncc2-c2ccco2)cc1)c1cc2ccccc2oc1=O	0.6	63*	-2	44	0.4
CCn1cc(C2=NOC(C(=O)O)C2)c(C)n1 (stereo not given)	0.9	10	nt	9	0.9
c1csc(C(c2nnnn2C2CCCCC2)N2CCCC3(CCCCC3)C2)c1 (stereo not given)	nt	nt	-2	nt	nt
COC(=O)COc1cccc(NC(=O)COc2ccccc2)c1	1	6	-1	3	0.9
O=C(CSc1nnc(-c2ccccc2)n1C1CCCCC1)Nc1ccc(S(=O)(=O)Nc2ccccn2)cc1	0.6	10	7	35	0.9
Cc1cc(C)c2cc(C(c3nnnn3C3CCCC3)N3CCOCC3)c(=O)[nH]c2c1 (stereo not given)	1.1	-14	nt	-7	1.1
O=C(COc1ccccc1Br)N1CCN(c2ccccc2)CC1	0.1	-4	-3	95*	1
O=C(NCCSCc1ccccc1)c1cc(S(=O)(=O)N2CCOCC2)ccc1F	0.5	70*	nt	51*	0.3
C(#Cc1ccccc1)CN1CCN(c2ccccn2)CC1	0	76*	7	98*	0.2
CC1(C)Cc2c(sc3c2c(=N)n(Cc2ccco2)c(=O)n3Cc2ccc(F)cc2)CO1	0.9	24	nt	10	0.8
Cc1cc(Cl)ccc1OCc1n[nH]c(=S)n1C1CCCCC1	0.2	96*	6	81*	0
O=C1c2ccccc2C(=O)N1CCCCSc1nc2ccccc2o1	0.2	66*	-2	81*	0.3
Cc1c(Cl)c([N+](=O)[O-])nn1CC(=O)NC12CC3CC(CC(C3)C1)C2	0.2	24	3	79*	0.8
C=CCn1c(SCc2nc3ccccc3[nH]2)nnc1-c1ccncc1	0.1	46	-4	93*	0.5
NC(=O)CN1CCOCCOCCN(CC(N)=O)CCOCC1	1.3	55*	2	-27	0.4
Cc1cc2cc(CN(Cc3nnnn3C3CCCCC3)CC3CCCO3)c(=O)[nH]c2cc1C (stereo not given)	0.3	38	8	69*	0.6
CC(OC(=O)CNC(=O)c1ccc2c(c1)OCO2)C(=O)NCCC1=CCCCC1 (stereo not given)	0.4	41	3	63*	0.6
Nn1c(SCC(=O)NC(=O)NCc2ccco2)nnc1-c1ccc(OC(F)F)cc1	0.3	31	0	71*	0.7
Cc1ccc(C(=O)NCc2ccc(Cl)c(Cl)c2)o1	0.2	35	-6	84*	0.7
SMILES	CYP2C19 act	CYP2C9 inhib	EphB4 antag	CYP2C19 inh	CYP2C9 act
O=C(Nc1ccc(F)cc1)NC1(C(=O)NCc2ccco2)CCCCC1	0.6	44	6	45	0.6
CN1CCN(c2nc3ccccc3nc2C(C#N)C(=O)OC2CCCCC2)CC1 (stereo not given)	0.9	9	1	13	0.9
COc1ccccc1NC(=O)CN1CCN(CC(=O)Nc2ccc3c(c2)OCO3)CC1	0.1	34	nt	88*	0.7
O=C(Nc1nc2nc(-c3ccccc3)cc(-c3ccccc3)n2n1)c1ccco1	1	36	2	3	0.6
Fc1ccccc1COc1ccc(/C=N/n2cnnc2)cc1	0	95*	8	97*	0.1
O=C(CSc1ccccn1)c1ccc2c(c1)OCO2	0	26	0	98*	0.7
CCN1CN=C(NS(=O)(=O)c2ccc(C)cc2)NC1	1	-3	-11	0	1
COc1ccc(CCNC(=O)C(=O)NCC2CCCO2)cc1 (stereo not given)	nt	nt	5	nt	nt

Bioassay records deposited in PubChem BioAssay by several laboratories.
